PubChem BioAssay AID1347383 (Zoeller Lab, School of Medicine, Boston University, 2020)
Active and inactive are the calls of the source.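 Rule for the calls: active = cell survival after UV exposure 2 SD above solvent-only control wells at 10 µM, confirmed on one or two repeats; inactive = the rest.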

Assay: protection of CHO cells from pyrene-fatty acid UV killing, primary screen, phospholipid biosynthesis inhibitor project, ZR-82 cells, Analyticon library, screen 2 (AID 1347383);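 note: survival reflects blocked phospholipid synthesis cutting uptake of the phototoxic fatty acid; compound and fatty acid exposure 3 h then viability read next day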
Details: ZR-82 CHO cells, CellTiter Blue, at 10 µM, peroxisome-deficient CHO-K1 variant, with DGAT-1, DGAT-2 and ACAT inhibitors

| Compound | outcome |
| --- | --- |
| C=C(C)[C@@H]1CC[C@]2(C(=O)O)CC[C@]3(C(=O)O)[C@H](CCC4[C@@]5(C)CCC(=O)C(C)(C)C5CC[C@]43C)C12 (stereo not given in full) | inactive |
| C=C1C(=O)OC2/C=C(\C)C3=CC(=O)C(C)(CC(OC(=O)/C(C)=C/COC(C)=O)C12)O3 (stereo not given) | inactive |
| C=C(CO)C(=O)O[C@H]1CC(=C)[C@@H]2CC(=O)[C@H](C)[C@@H]2[C@H]2OC(=O)C(=C)[C@@H]21 | inactive |
| CC(C)=CCn1cnc(=N)c2[nH]cnc21 | inactive |
| OC[C@H]1O[C@@H](Oc2ccccc2)[C@H](O)[C@@H](O)[C@@H]1O | inactive |
| CC(=O)OC1C(=O)C2C3OCC4=C3[C@@](C)(CC[C@@H]4O)CC[C@]2(C)[C@H]1C(C)C (stereo not given in full) | inactive |
| O=c1ccn(C2OC(CO)C(O)C2O)c(=O)[nH]1 (stereo not given) | inactive |
| COc1ccc(/C=C/C(=O)O)cc1 | inactive |
| COc1c(O)ccc2c1C(=O)c1ccccc1C2=O | inactive |
| CC(C)=CCOc1ccc(/C=C/C(=O)c2ccc(O)cc2O)cc1 | inactive |
| C=CC(=C)CCC1(C)C(C)CC(O)C23C(=CC(OC(C)=O)CC12)C(OC)OC3OC(C)=O (stereo not given) | inactive |
| CC(C)(O)[C@@H]1Cc2cc3ccc(=O)oc3cc2O1 | inactive |
| C=C(CO)C1Cc2c(ccc3c(=O)c4c(oc23)COc2cc(O)c(OC)cc2-4)O1 (stereo not given) | inactive |
| CC1=C(C)C(=O)OC(C(C)C2C(O)CC3C4C5OC5C5(O)CC=CC(=O)C5(C)C4CCC32C)C1 (stereo not given) | inactive |
| CC(=O)OC/C(=C/C(=O)O)CC[C@@H]1C(C=O)=CC[C@@H]2C(C)(C)CCC[C@@]12C | inactive |
| COc1cc(CC(C)C(C)Cc2ccc(O)c(O)c2)ccc1O (stereo not given) | inactive |
| C=C1[C@H]2CC[C@H](C(=O)O)[C@@]23CC[C@H](C3)C1(C)C | inactive |
| COc1ccc(-c2coc3cc(O[C@@H]4O[C@H](CO)[C@@H](O)[C@H](O)[C@H]4O)ccc3c2=O)cc1 | inactive |
| CCC(C)C1NC(=O)C(C)NC1=O (stereo not given) | inactive |
| O=c1ccc2ccc(O)cc2o1 | inactive |

| Compound | outcome |
| --- | --- |
| COc1cc2oc(=O)ccc2cc1[C@H]1OC(=O)[C@]2(C)OC12 (stereo not given in full) | inactive |
| C/C=C(/C)C(=O)OC1C2OC2C2(CO2)C2C3OC(=O)C(C)C3CCC12C (stereo not given) | inactive |
| CC(=O)O[C@H]1CC[C@H](C)[C@@]2(C)[C@H](OC(C)=O)c3c(C)coc3C(=O)[C@H]12 | inactive |
| CC(=O)N[C@@H](C(=O)O[C@H]1CCC(C)(C)[C@@H]2CCC3=C(COC3=O)[C@@]12C)C(C)C | inactive |
| C=C1C[C@]23C[C@H]4C5[C@]6(C)CC(=O)C[C@]57C(C2C(O)[C@H]1C(O)C37)N4C6 (stereo not given in full) | inactive |
| O=c1c(O)c(-c2ccc(O)cc2)oc2cc(O)cc(O)c12 | inactive |
| CCCCC[C@H](O)[C@H]1C(=O)OC[C@H]1CO | inactive |
| C=C1NC(=O)C2CCCN2C1=O (stereo not given) | inactive |
| COc1ccc2cc3[n+](cc2c1OC)CCc1cc2c(cc1-3)OCO2 | inactive |
| CO[C@@H]1[C@H](O)CC[C@]2(CO2)[C@H]1[C@@]1(C)O[C@@H]1CC=C(C)C | inactive |
| COC1=C(C)C(=O)c2c(cc(O)c3c2OC(C)C3(C)CCC=C(C)C)C1=O (stereo not given) | inactive |
| CC[C@H](C)C(=O)O[C@H]1CCC=C2C=C[C@H](C)[C@H](CC[C@H]3C[C@@H](O)CC(=O)O3)[C@H]21 | inactive |
| CC1(C)CCCC2(C)C(CO)C3CCC2C31 (stereo not given) | inactive |
| Oc1ccccc1-c1c(O)cc(O)c(-c2ccccc2)c1O | inactive |
| CCC(O)c1cccc(O)c1CN (stereo not given) | inactive |
| C=C1C[C@]23C[C@H]1CC[C@H]2[C@]1(C)CCC[C@@]2(COC(C)=O)C(=O)O[C@H]([C@H]21)[C@@H]3OC(C)=O | active |
| COc1cc(O)cc2occ(-c3ccc(O)cc3O)c(=O)c12 | inactive |
| C/C1=C\CCC2=C[C@@H](OC2=O)c2c(C)coc2C1 | inactive |
| O=C1CC(c2ccc(O)cc2O)Oc2cc(O)cc(O)c21 (stereo not given) | inactive |
| C=C(C=O)[C@]1(O)C[C@@]2(C)C(=CC1=O)C=C[C@H](OC(=O)/C=C/C=C/[C@H](C)CC)[C@@H]2C | inactive |
